The supplement of paper PMC6555819

Experiments:
Experiment in all cases: PBM binding z-score (relative to random genomic background probes); higher = stronger binding; sequences stand for … in GC…GCGATTGACAGCGTAGAATGAAGG
[1] = tested on: FXR:RXRa (NR concentration 270 nM, RXRa partner concentration 90 nM)
Method in brief: (§1)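 Antibodies against each partner of ligand-free nuclear receptor dimers (one per run) detected binding on custom Agilent 4×180K protein-binding microarrays after 1 h incubation. The double-stranded probes had 34-nt variable regions carrying direct-repeat seeds, single-nucleotide variants, half-site ablations and random human genomic background sequences. Binding z-scores, from regression-normalized fluorescence, use the random background probes as reference.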

[2] = tested on: LXRa:RXRa (NR concentration 270 nM, RXRa partner concentration 90 nM)
Method in brief: as §1

[3] = tested on: LXRa homodimer (NR concentration 270 nM)
Method in brief: as §1

[4] = tested on: LXRb:RXRa (NR concentration 270 nM, RXRa partner concentration 90 nM)
Method in brief: as §1

[5] = tested on: LXRb homodimer (NR concentration 270 nM)
Method in brief: as §1

[6] = tested on: PPARa:RXRa (NR concentration 270 nM, RXRa partner concentration 90 nM)
Method in brief: as §1

[7] = tested on: PPARg:RXRa (NR concentration 180 nM, RXRa partner concentration 90 nM)
Method in brief: as §1

[8] = tested on: PPARg:RXRa 270nM:90nM, anti-RXR (NR concentration 270 nM, RXRa partner concentration 90 nM)
Method in brief: as §1

[9] = tested on: PPARg:RXRa 30nM:10nM, anti-RXR (NR concentration 30 nM, RXRa partner concentration 10 nM)
Method in brief: as §1

[10] = tested on: PPARg:RXRa 90nM:30nM, anti-RXR (NR concentration 90 nM, RXRa partner concentration 30 nM)
Method in brief: as §1

[11] = tested on: PPARg:RXRa DBDmut IVT, anti-RXR (DBD mutation: RXRa K156A/R161A, NR concentration 270 nM, RXRa partner concentration 90 nM)
Method in brief: as §1

[12] = tested on: PPARg:RXRa IVT, anti-PPARg (NR concentration 270 nM, RXRa partner concentration 90 nM)
Method in brief: as §1

[13] = tested on: PPARg DBDmut:RXRa IVT, anti-PPARg (DBD mutation: PPARg1 K132A/R137A, NR concentration 270 nM, RXRa partner concentration 90 nM)
Method in brief: as §1

[14] = tested on: PPARg DBDmut IVT, anti-PPARg (DBD mutation: PPARg1 K132A/R137A, NR concentration 270 nM)
Method in brief: as §1

[15] = tested on: PPARg homodimer (NR concentration 180 nM)
Method in brief: as §1

[16] = tested on: PXR:RXRa (NR concentration 270 nM, RXRa partner concentration 90 nM)
Method in brief: as §1

[17] = tested on: PXR homodimer (NR concentration 270 nM)
Method in brief: as §1

[18] = tested on: RARa:RXR (NR concentration 270 nM, RXRa partner concentration 90 nM)
Method in brief: as §1

[19] = tested on: RARa homodimer (NR concentration 270 nM)
Method in brief: as §1

[20] = tested on: RARb:RXRa (NR concentration 270 nM, RXRa partner concentration 90 nM)
Method in brief: as §1

Sequence | PBM binding z-score [1] | PBM binding z-score [2] | PBM binding z-score [3] | PBM binding z-score [4] | PBM binding z-score [5] | PBM binding z-score [6] | PBM binding z-score [7] | PBM binding z-score [8] | PBM binding z-score [9] | PBM binding z-score [10] | PBM binding z-score [11] | PBM binding z-score [12] | PBM binding z-score [13] | PBM binding z-score [14] | PBM binding z-score [15] | PBM binding z-score [16] | PBM binding z-score [17] | PBM binding z-score [18] | PBM binding z-score [19] | PBM binding z-score [20]
ATCTCTAGGTAAAGAAAGTTCAGTGAATGCAAAT | 0.762 | 4.7 | 1.94 | 1.58 | 0.904 | 1.38 | 0.409 | 0.933 | 0.542 | 0.768 | 2 | 1.69 | 1.32 | 0.83 | 1.41 | 2.68 | 1.68 | 1.42 | 1.41 | 1.82
CCTTACGGGTCACTCCAGGTTATAGCCTCGGAGT | 4.87 | 7.57 | 1.87 | 5.01 | 0.105 | 4.56 | 3.61 | 3.83 | 1.17 | 2.46 | 2.45 | 3.8 | -1.39 | -0.526 | 1.18 | 4.66 | 0.0423 | 3.43 | 0.55 | 3.64
CCAGACAGGTGAGAAGGTAATTCAGCCTCGATTA | -0.0604 | -0.00281 | 0.0932 | 0.0559 | -0.31 | 0.475 | 0.379 | 0.635 | -0.0755 | 0.116 | 1.14 | 0.682 | -0.0729 | -0.734 | 0.321 | -0.0378 | 0.107 | 0.349 | 0.94 | 0.555
GGAACGAGGGCATTTGAGTTGATAGCATGGCGAT | 1.31 | 1.6 | -0.156 | 0.482 | -0.207 | 1.65 | 0.939 | 0.641 | -0.0141 | 0.257 | 2.97 | 2.01 | -0.643 | -0.444 | 0.183 | 4 | 2.08 | 0.869 | -0.446 | 1.96
CGAACTAGGTCATCCAGGACAGTGAATACATTGA | 4.28 | 2.79 | 0.603 | 2.04 | 0.134 | 4.91 | 7.69 | 6.5 | 4.15 | 6.05 | 8.1 | 8.47 | 3.54 | 2.16 | 1.36 | 2.06 | 1.61 | 2.38 | 0.896 | 3.91
GCGACTGGGGCATCAGCAGGTTAACATAACTTAA | -0.169 | -0.338 | -0.456 | 1.01 | -0.643 | 1.27 | 1.18 | 1.16 | 0.116 | 0.609 | 3.98 | 3.26 | -0.488 | -1.04 | 0.292 | 0.289 | -0.239 | 0.486 | -0.18 | 0.898
CAAACTAGGTCAAAGGACAAAGTCGAGCCAACCA | 4.29 | 3.41 | 0.833 | 2.68 | 0.636 | 5.81 | 10.2 | 8.77 | 8.72 | 9.77 | 8.09 | 8.38 | 2.59 | 0.234 | 1.32 | 1.72 | 0.313 | 3.01 | 0.239 | 4.03
TTACCAGGGTGAAGGTCGTTGATCCCTCTGTAGA | 1.98 | 1.73 | -0.022 | 1.44 | -0.184 | 3.62 | 6.75 | 6.39 | 4.84 | 6.33 | 1.33 | 3.97 | 0.161 | -0.0741 | 1.08 | 1.6 | 0.104 | 1.86 | -0.0972 | 1.69
CTACCAAGGTGAACAACGTCGTTGATTACTATTC | 0.772 | 0.327 | -0.307 | 0.812 | -0.301 | 1.29 | 0.69 | 0.538 | -0.133 | 0.52 | 2.88 | 2.23 | 0.00253 | 0.341 | -0.432 | 0.189 | -0.322 | 0.739 | 0.243 | 1.68
TCAGTCAGGTGAAGGTAACTCAGGTACGCAGTCG | 1.03 | 1.75 | -0.167 | 0.908 | 0.224 | 1.1 | 0.838 | 2.17 | 3.25 | 2.69 | 2.31 | 1.88 | 0.527 | -0.686 | 0.571 | 0.5 | 0.129 | 0.701 | 0.00869 | 1.52
GCAGACAGGTGAAACGCAGGTAACTCATGGTGGC | -0.174 | -0.103 | -0.708 | -0.224 | -1.24 | 0.901 | 0.886 | 0.443 | -0.0913 | 0.0978 | 1.08 | 0.828 | -0.609 | -0.755 | -0.331 | -0.113 | -0.622 | 0.721 | -0.93 | 0.653
CCTAGTTGGTCAGGAGGACACACACCGGATATGA | 0.321 | 0.0708 | 0.61 | 0.0444 | 0.0185 | 0.000867 | 1.08 | 0.072 | -0.0757 | -0.0104 | 0.664 | 1.14 | -0.182 | 0.142 | 0.859 | -0.126 | 0.473 | 0.228 | 1.7 | 1.4
TCGAGTAGGTTAGTCGGGGCATACAGCCAACATA | 0.288 | 0.232 | -0.353 | 0.458 | -0.174 | 0.913 | 0.365 | 0.998 | 1.25 | 1.07 | 2.34 | 1.89 | -0.401 | -0.126 | -0.0659 | 0.333 | 0.0501 | 0.379 | -0.329 | 0.592
CCTAGCAGGCCAGGGTCACTCGAGCATTTCGCTT | 2.22 | 1.62 | -0.424 | 1.78 | -0.991 | 2.98 | 0.557 | 1.6 | -0.327 | 0.652 | 0.58 | 1.02 | -0.592 | -1.77 | 0.543 | 2.32 | -0.255 | 3.1 | -0.646 | 2.57
